# Laboratory results: PubChem BioAssay (NCI)
# Values joined by “and” are separate entries in the source; they are usually repeats but may differ in a detail not shown here. Identical values can stand only once. Compounds without any hit were thinned out: in the full panel of roughly 83,000, 20% have a hit.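 How to read the values: 0–100, growth inhibition (40 = 60% inhibited); 0, no net growth; -100 to 0, cell death (-40 = 40% of starting cells died; -100 = all dead).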 A number with no mark means an inactive call. Active and inactive are the calls of the source. Rule for the calls: active = growth percent below 10; inactive = the rest.
# System: HL-60(TB) leukemia
# Assay: NCI-60 one-dose screen, 48 h (100 = growth as untreated, 0 = no growth, -100 = all killed)
# Conditions: 10 µM unless noted
row,SMILES,growth
1,C=C1C(=O)O[C@H]2[C@H]1CC/C(COC(=O)NCc1cc[nH]c1)=C\CC[C@@]1(C)O[C@@H]21,-6.94% (active)
2,O=Nc1c(O)ccc2ccccc12.O=Nc1c(O)ccc2ccccc12.O=Nc1c([O-])ccc2ccccc12.[Fe+3],105%
3,O=C(c1ccc(-c2nc(CSc3nc4ccccc4s3)no2)cc1)N1CCSCC1,27%
4,CC(=O)c1ccc(NC(=O)Nc2ccc(S(=O)(=O)Nc3ccc(Cl)nn3)cc2)cc1,109%
5,O=C(Cc1ccccc1[N+](=O)[O-])c1ccc2c(c1)OCO2,99.7%
6,Cc1ccc2cccc([N+](=O)[O-])c2n1,93.2% and 94.6%
7,COc1ccc(-c2ccc3cnc4sc(-c5ccc(OC)cc5)nc4c3n2)cc1,95.3%
8,CC(=O)N1c2ccccc2NC2=C(C(=O)N(Cc3ccccc3)C2(C)C)C1c1ccco1 (stereo not drawn),9.63% (active)
9,C=C(C)[C@@H]1CC[C@]2(CN)CC[C@]3(C)[C@H](CC[C@@H]4[C@@]5(C)CCC(N)[C@@](C)(CO)[C@@H]5CC[C@]43C)[C@@H]12 (stereo partly drawn),-66.1% (active)
10,CN(C)CC(=O)Nc1ccc2ncnc(Nc3ccc(Oc4cccc(C(F)(F)F)c4)c(Cl)c3)c2c1,2.72% (active)
11,O=C(/C=C/c1cc2ccccc2[nH]c1=O)/C=C/c1cc2ccccc2[nH]c1=O,24.7%
12,CCC(C)C1CCC(O)CC1 (stereo not drawn),99.3%
13,N#Cc1ncc(-c2cc(F)c(F)c(F)c2)c(NC2CCCCCC2)n1,108%
